Measurements as given in PubChem BioAssay (NCI).
“And” between values parts separate entries of the source, which are not always exact repeats. Identical values can stand only once. The panel holds about 83,000 compounds, 20% with a hit somewhere; the sample as a whole holds those more often.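 How to read the values: 0–100, growth inhibition (40 = 60% inhibited); 0, no net growth; -100 to 0, cell death (-40 = 40% of starting cells died; -100 = all dead).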 Values without a mark were called inactive. The source made the active and inactive calls. Rule for the calls: active = growth percent below 10; inactive = the rest.

Each compound was assayed on MDA-MB-468 breast (assay: NCI-60 one-dose screen, 48 h (100 = growth as untreated, 0 = no growth, -100 = all killed)). Details: 10 µM unless noted.
Work on `O=C1C(=C(O)c2ccccc2)C(=O)c2ccccc21` yielded a growth of 120%. Work on `CN(C)c1ccc(/C=N/N=C(N)N)cc1` yielded a growth of 33%. In the case of `CCCCCCCCC(=O)OCCCC(CCC(CCC1CCCO1)OC(=O)CCCCCCCC)OC(=O)CCCCCCCC` (stereo unspecified), the growth is reported as 111%. `Cc1cc(=O)oc2cc(OCCCOc3ccc(/C=C/C(=O)Nc4ccc(Br)cc4)cc3)ccc12` was tested, and the growth was 75.9%. With `Cc1nnc(NS(=O)(=O)c2ccc(N=Nc3ccc(N)nc3N)cc2)s1` the growth was 120% and 132%. In the case of `O=C1CCC(C(=O)N/N=C/c2cc(F)ccc2F)N1` (stereo unspecified), the growth is reported as 111%. `O=C(C=C=Nc1ccccc1)C(=O)N=C=Cc1ccccc1` showed a growth of 22%. `COc1cc(/C=C/C(=O)c2cc(OC)c(OC)c(OC)c2)ccc1Oc1nc2c(c(=O)n(C)c(=O)n2C)n1C` was tested, and the growth was -72% (active). `Cc1ccc(O)c(C(=O)c2ccccc2Cl)c1` showed a growth of 106%. Compound `COc1cc(/C=C/C(=O)c2ccc(Cl)cc2)ccc1OS(=O)(=O)c1ccc(C)cc1` has a growth of 99.7%. Work on `COc1ccc(C(=O)C(Br)C(Br)C(=O)O)cc1` (stereo unspecified) yielded a growth of 93%. In the case of `COc1ccccc1NC(=O)c1ccc(/C=C/C(=O)c2nccn2C)cc1`, the growth is reported as -40.7% (active). `CC(=O)N[C@H](C(=O)N[C@@H](CCCNC(=N)N)C(=O)N[C@@H](CCCCN)C(=O)N[C@@H](CCCNC(=N)N)C(=O)N[C@]1(C)CCC/C=C\CCC[C@@](C)(C(=O)N[C@@H](CC(C)C)C(=O)N[C@@H](CC(C)C)C(=O)N[C@@H](CCC(N)=O)C(=O)N[C@@H](CCC(=O)O)C(=O)N[C@@H](CCCNC(=N)N)C(=O)N[C@@H](CCC(=O)O)C(=O)N[C@@H](CC(C)C)C(=O)N[C@H](C(=O)N[C@@H](CCC(=O)O)C(N)=O)C(C)C)NC(=O)[C@H](CCCNC(=N)N)NC(=O)[C@H](CC(C)C)NC1=O)C(C)C` gave a growth of 109%. Compound `CCOC(=O)CCCS(C)(=O)=O` has a growth of 126%. Compound `O=C(CCCCCNC(=O)c1cc(=O)c(O)co1)Nc1ccccc1` has a growth of 108%. `CCCCCCCCCCCCCCCCCC(=O)OCCCCCCC` showed a growth of 114%. `N#Cc1c(-c2ccc(Cl)cc2)c(C#N)c2c(C#N)c(N)nn2c1N` was tested, and the growth was 80.1%. In the case of `NC(N)=N/N=C(\c1ccccc1)C(O)c1ccccc1` (stereo unspecified), the growth is reported as 99.8%. `COc1cc(C(=O)OCCCCCCCCCCC[P+](c2ccccc2)(c2ccccc2)c2ccccc2)ccc1O` was tested, and the growth was -27.7% (active). `CCN(CC)CCNC(=O)c1ccc(NC(C)=O)cc1` gave a growth of 111%. With `N#Cc1c(-c2ccc(F)cc2)nc(N/N=C/c2cccc(O)c2)nc1N1CCOCC1` the growth was 81.1%. `COc1cc2nc(-c3ccc(Cl)cc3)cc(OCCCN3CCCCC3)c2cc1OC` showed a growth of 47.7%. `CCOC(=O)c1ccc(NCCC(=O)O)cc1` was tested, and the growth was 95.5%. Work on `Nc1nc(N)c2c(n1)NC1(C=C(O)c3ccccc31)C1=C(N2)c2ccccc2C1=O` (stereo unspecified) yielded a growth of 127%. In the case of `C/C(=N/NC(=O)Cn1c2ccccc2c2ccncc21)c1cccs1`, the growth is reported as 105%. `c1ccc(Nc2nnc(-c3cc(-c4cccnc4)n(-c4ccccc4)n3)s2)cc1` gave a growth of 104%. `Cc1cn(-c2cc(F)cc(NC(=O)c3ccc(C)c(Nc4nccc(-c5cccnc5)n4)c3)c2)cn1` was tested, and the growth was -63.4% (active). In the case of `O=C(NC(=S)Nc1ccc(Cl)cc1)c1ccccc1`, the growth is reported as -37% (active). With `Nc1cc(-c2ccc(Cl)cc2)nn1-c1nc(-c2ccc(Br)cc2)cs1` the growth was 99.4%. `COc1ccc(NC2=C(Cl)C(=O)c3nc(C)ccc3C2=O)cc1OC` showed a growth of 58.1%. `N=C1S/C(=C/c2ccc(-c3ccc4c(c3)C(=O)NC4=O)o2)C(=O)N1c1ccc(Br)cc1` was tested, and the growth was 51.6%. In the case of `COc1ccc2c(c1)C(=O)c1c-2c(OCCN2CCCCC2)nc2ccc(OC)cc12`, the growth is reported as -10.6% (active). For `N#Cc1c(-c2ccc(F)cc2)nc(N=Nc2c(O)[nH]c3ccccc23)nc1N1CCOCC1`, the growth was 59.1%. `Nc1ccccc1NS(=O)(=O)c1ccc(Cl)cc1` was tested, and the growth was 99.1%. `Cn1ccc(=Nc2ccc(NC(=O)c3ccc(N=c4ccn(C)c5ccc([N+](=O)[O-])cc45)cc3)cc2)cc1` was tested, and the growth was -2.24% (active). `COc1cc(-c2cc(-c3cccs3)c(C#N)c(N3CCOCC3)n2)cc(OC)c1OC` gave a growth of 55%.
